Assay [1] is described as follows: Validation of Assay for Modulators of Lamin A Splicing (AID 1459; active means well fitted curve in the direction sought with a large enough effect in the signal ratio; the % refers to the signal ratio;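 further: cells exposed to compound for two days before reading; 0% is about no effect; ratio rise marks activators and ratio drop marks inhibitors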). Particulars: Lamin A splicing dual RFP/GFP fluorescence reporter; series mostly up to 9.22 µM. The essentials:
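Readout: ratio of GFP (500-530 nm) to RFP (575-640 nm) total object intensity by 488 nm laser-scanning cytometry after 48 hrs. Cells were HeLa S3 clones carrying lamin A-EGFP minigene plus DsRed2 viability reporter; vehicle 0.5% DMSO final.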

Assay [2] concerns the target DNA repair nuclease/redox regulator APEX1 (Homo sapiens) (UniProt P27695). Put plainly: qHTS Validation Assay for Inhibitors of the Human Apurinic/apyrimidinic Endonuclease 1 (APE1) (AID 1705;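 further: TAMRA fluorescence gain over two minutes as APE1 cuts a quenched THF abasic duplex; on the % scale 0 is the no-effect control and ±100 the full control effect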). The note with it: purified APE1 endonuclease activity, fluorescence, titration; series mostly up to 57.1 µM. The method, boiled down: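 Read-out: TAMRA fluorescence (525 nm ex, 598 nm em) from cleavage of a quenched THF abasic-site duplex, 50 nM final; activity taken as intensity change between third and first of three reads 60 s apart.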
Background: In qHTS, concentration-response curves come from the screen itself.

Assay [3] is described as follows: Counterscreen for APE1 Inhibitors: Fluorescent Dye Displacement Validation Assay (AID 1707).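 Further: plate controls were ThO with dsDNA and no compound for no effect and ThO without dsDNA for full effect.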 The note with it: fluorescent dye displacement from DNA; series mostly up to 57.1 µM. The method, boiled down: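 ThO 250 nM + dsDNA 50 nM (THF abasic site, 5'-TAMRA), Tris-HCl pH7.5/50mM NaCl/2 mM MgCl2/0.01% Tween-20; compounds pin-transferred; ex 480/em 540 nm endpoint. Neutral = no compound; no-DNA ThO wells = negative control.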
For orientation: The purpose of a counterscreen is to sort out artefacts and off-target activity.

For assay [4], the target named is Endonuclease 4 (Escherichia coli (strain K12)) (UniProt P0A6C1). The experiment in a line: Counterscreen for APE1 Inhibitors: qHTS Validation Assay for Inhibitors of Endonuclease IV (AID 1708). Further: on the % scale 0 is the no-effect control and ±100 the full control effect. Particulars: E. coli endonuclease IV, DNA cleavage fluorescence; series mostly up to 57.1 µM. The method, boiled down:
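Concentration-response counterscreen run identically to the APE1 assay: 15 min room-temperature preincubation of 2 nM enzyme with compound, reaction started with 50 nM quenched abasic DNA, progress taken from kinetic fluorescence.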

Assay [5] can be described thus: qHTS for differential inhibitors of proliferation of Plasmodium falciparum line 7G8 (AID 1815).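 Further: parasite growth measured after three days of incubation.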 Further: potency means the concentration at half of the fitted maximal effect.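 On activity change, negative = inhibition: plate controls were vehicle wells for no effect and reference inhibitor wells for full effect.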 Particulars: Plasmodium falciparum 7G8 proliferation inhibition; series mostly up to 28.7 µM.
The nature of assay [6]: qHTS for differential inhibitors of proliferation of Plasmodium falciparum line GB4 (AID 1816).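 Further: parasite growth measured after 72 h incubation.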 Further: potency means the concentration at half of the fitted maximal effect.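 On activity change, negative = inhibition: 0% = vehicle DMSO and -100% = reference inhibitor.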 The note with it: Potency: Plasmodium falciparum GB4 proliferation inhibition; series mostly up to 28.7 µM.
Assay [7] in a line: qHTS for differential inhibitors of proliferation of Plasmodium falciparum line 3D7 (AID 1876). Further: potency means the concentration at half of the fitted maximal effect. The note with it: P. falciparum 3D7 proliferation inhibition; series mostly up to 28.7 µM.
Assay [8] in a line: qHTS for differential inhibitors of proliferation of Plasmodium falciparum line D10 (AID 1877).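 Further: parasites grown with compound for 72 h before DNA staining.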 Further: potency means the concentration at half of the fitted maximal effect.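 On activity change, negative = inhibition: plate controls were vehicle wells for no effect and reference inhibitor wells for full effect.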 Particulars: series mostly up to 28.7 µM.
Assay [9] is described as follows: qHTS for differential inhibitors of proliferation of Plasmodium falciparum line Dd2 (AID 1882). Further: nearly all actives have a fitted effect of over 65% in size. Further: potency means the concentration at half of the fitted maximal effect.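 On activity change, negative = inhibition: plate controls were DMSO vehicle for no effect and 0.29 µM artemisinin for full effect.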 The note with it: Potency: Plasmodium falciparum Dd2 proliferation inhibition; series mostly up to 28.7 µM. The essentials:
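Dd2-infected erythrocytes (0.3% parasitemia, 2.5% hematocrit final) incubated with compound 72 h at 37 C, 5% CO2; lysed with saponin/Triton buffer containing SYBR Green I, incubated overnight in the dark, then read by fluorescence (485/535 nm). Normalized to 0.29 uM artemisinin and DMSO.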

The nature of assay [10]: qHTS for differential inhibitors of proliferation of Plasmodium falciparum line W2 (AID 1883).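 Further: parasites grown with compound for 72 h before lysis and staining.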 Further: potency means the concentration at half of the fitted maximal effect.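 On activity change, negative = inhibition: 0% = vehicle wells and -100% = control inhibitor wells.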 Particulars: Potency: Plasmodium falciparum W2 proliferation inhibition; series mostly up to 28.7 µM.
Assay [11] in a line: qHTS for differential inhibitors of proliferation of Plasmodium falciparum line HB3 (AID 1886).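 Further: parasites grown with compound for 72 h before SYBR Green readout.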 Further: potency means the concentration at half of the fitted maximal effect.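 On activity change, negative = inhibition: plate controls were vehicle for no effect and reference inhibitor for full effect.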 Particulars: Potency: Plasmodium falciparum HB3 proliferation inhibition; series mostly up to 28.7 µM.
The target of assay [12] is Ferritin light chain (Equus caballus) (UniProt P02791). The experiment in a line: qHTS Validation Assay for Identification of Novel General Anesthetics (AID 2323). Further: on the % scale 0 is the no-effect control and ±100 the full control effect. Particulars: horse apoferritin, anesthetic-site fluorescent probe displacement; series mostly up to 76.9 µM. The essentials:
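10 uM horse-spleen apoferritin + 1-AMA (50% saturated, PBS); cpd pin-transferred, 10 min RT. Ex 380/Em 535 nm endpoint. Activity normalized between free 1-AMA and 1-AMA/apoferritin; 4-parameter Hill fit of concentration-response.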

Assay [13] has as its target ATP-dependent DNA helicase Q1 (Homo sapiens) (UniProt P46063). Put plainly: qHTS Validation Assay for Inhibitors of RecQ-Like Dna Helicase 1 (RECQ1) (AID 2353).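 Further: plate controls were DMSO vehicle for no effect and enzyme-free control for full effect.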 The note with it: recombinant RECQ1 helicase DNA unwinding assay; series mostly up to 25.6 µM. The method, boiled down:
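50 nM RECQ1T1 preincubated 15 min with compound in Tris pH 8.0 buffer with MgCl2, DTT, Tween-20 and 2.5 ug/ml poly(dI-dC); started with 200 nM TAMRA/BHQ-2 forked duplex and 2 mM ATP. Unwinding read as fluorescence (525/598 nm), two reads 2 h apart.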

The nature of assay [14]: Cytometric Cell-Based qHTS for Inhibitors of the mTORC1 Signaling Pathway in MEF (Tsc2-/-, p53-/-) Cells (AID 2660).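 Further: percent of cells above a phospho-rpS6 to PI ratio cutoff in each well; plate controls were DMSO for no effect and rapamycin for full effect.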 The note with it: mTORC1 pathway cytometry; series mostly up to 38.3 µM. The method, boiled down:
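Percent of cells positive for normalized phospho-S6 staining is reported, with the cutoff set from rapamycin (7.5 nM) versus DMSO wells. Tsc2-/-, p53-/- MEFs received compound for 24 hrs.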

Assay [15] in a line: High Content Imaging Cell-Based qHTS for Inhibitors of the mTORC1 Signaling Pathway in MEF (Tsc2-/-, p53-/-) Cells (AID 2666).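 Further: percent of cells scored positive for phospho-rpS6 Ser235/236 immunostaining by imaging.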 The note with it: at 38.3 µM (top of the series). The method, boiled down:
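Read-out: % positive cells per well, with thresholds from highest- and lowest-signal wells, based on phospho-rpS6 (Ser235/236) intensity normalized to Hoechst nuclear stain. Cells: Tsc2-/-, p53-/- MEFs carrying empty vector; compound 24 hrs, 37 degree Celsius.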

For assay [16], the target named is alpha-glucosidase (Oryza sativa, rice) (UniProt Q653V4). Put plainly: Counterscreen for Glucocerebrosidase Inhibitors: qHTS Assay for Rice alpha-Glucosidase at pH 5.0 (AID 997).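 Further: 0% = full activity with enzyme and -100% = basal without enzyme.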 The note with it: rice alpha-glucosidase enzyme activity; series mostly up to 76.9 µM. The essentials: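 Rice alpha-glucosidase (4 nM final) with 400 uM 4-methylumbelliferyl-alpha-D-glucopyranoside in citrate buffer pH 5.0, 20 min at room temperature, stopped at pH 10; fluorescence 365/440 nm, compounds 0.7 nM–77 uM, AC50 from Hill fits.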

Assay [17] can be described thus: qHTS Assay for Lipid Storage Modulators (AID 1519; calls by dose curve; on activity change, negative = inhibition: on the % scale 0 is the no-effect control and ±100 the full control effect). The note with it: Drosophila S3 cells, BODIPY lipid droplet/cell ratio, laser cytometry, cells loaded with oleic acid. The essentials: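 Cells seeded at 5,000 per well were treated with compounds over a concentration series and loaded with oleic acid (400 uM, as added). Lipid droplet fluorescence (488 nm excitation, 500-530 nm channel) was read by laser-scanning cytometry and normalized to 20 uM Triacsin C.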

Assay [18] is described as follows: qHTS Assay for Modulators of Human Peripheral Myelin Protein 22 (PMP22) Expression/Activity (AID 1967; active means well fitted curve in the direction sought with a large enough effect in the signal ratio; the % refers to the signal ratio;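 further: 0% = untreated cells and 100% end not stated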). The note with it: Cell-based PMP22 reporter, dual-color luciferase ratio, 0% = compound-free control cells, mouse Pmp22 promoter in mouse Schwann cells; series mostly up to 115 µM. The method, boiled down: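 Mouse MSC80 Schwann line, Pmp22 promoter–CBG68 reporter, EF-alpha–CBR internal control. 24h compound exposure, 37 °C/5% CO2, DMEM + 10% FBS. Readout: corrected green/red luminescence ratio, normalized to untreated cells; concentration-response curves fitted and classified.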

The target of assay [19] is RecQ-like DNA helicase BLM (Homo sapiens) (UniProt P54132). The experiment in a line: qHTS Validation Assay for Inhibitors of Bloom's syndrome helicase (BLM) (AID 2364).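 Further: plate controls were DMSO vehicle for no effect and enzyme-free control for full effect.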 The note with it: BLM helicase DNA unwinding, fluorescence, in vitro; series mostly up to 57.1 µM. The essentials:
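BLM 50 nM in 25 mM Tris-HCl pH 8.0, 5 mM NaCl, 2 mM MgCl2, 1 mM DTT, 0.01% Tween-20, 2.5 ug/ml poly(dI-dC); 15 min cpd preinc, RT. Start: 200 nM forked DNA + 2 mM ATP (final). TAMRA read, 2 reads 2 h apart.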

Assay [20] in a line: qHTS Assay for Identification of Small Molecule Inducers of Hypoxia Response (AID 2120; active means well fitted curve in the direction sought with a large enough effect in the signal ratio, with a control signal flat, not every such curve was filed as active; the % refers to the signal ratio; further: 0% is about no effect). The note with it: hypoxia response reporter cells, beta-lactamase ratio readout; series mostly up to 104 µM. The method, boiled down:
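HRE-bla ME-180 cells in Opti-MEM with 0.5% dialyzed FBS, pre-plated 4-5 h, then compound titration for 17 h at 37 degrees Celsius. CCF4 loaded 2.5 h at room temperature; 460/530 nm ratio gave %Activity and AC50 for induction.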

The mark [21] stands for this setting: measured here: cell count channel max response.
[22] abbreviates: measured here: lipid channel max response.

“And” between values parts separate entries of the source, which are not always exact repeats. Equal values may be shown once. Results filed as inconclusive are left out. The source made the active and inactive calls. Unless noted, the call rests on the fitted dose curve; in most records, active means well fitted curve in the direction sought with a large enough effect; inconclusive means small, poorly fitted or top-dose-only effect, or another doubt; inactive means no such curve, though single readings can be large; an effect the other way counts as inactive or inconclusive.

Chain of Ferritin light chain (Equus caballus) (P02791 2-175 limits assumed): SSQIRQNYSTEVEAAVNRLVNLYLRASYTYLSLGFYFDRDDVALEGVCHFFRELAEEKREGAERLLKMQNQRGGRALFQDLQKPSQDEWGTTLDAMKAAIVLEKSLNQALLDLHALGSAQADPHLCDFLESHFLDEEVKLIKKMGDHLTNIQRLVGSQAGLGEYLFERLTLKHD
Chain of DNA repair nuclease/redox regulator APEX1 (Homo sapiens) (P27695 whole entry, looked up): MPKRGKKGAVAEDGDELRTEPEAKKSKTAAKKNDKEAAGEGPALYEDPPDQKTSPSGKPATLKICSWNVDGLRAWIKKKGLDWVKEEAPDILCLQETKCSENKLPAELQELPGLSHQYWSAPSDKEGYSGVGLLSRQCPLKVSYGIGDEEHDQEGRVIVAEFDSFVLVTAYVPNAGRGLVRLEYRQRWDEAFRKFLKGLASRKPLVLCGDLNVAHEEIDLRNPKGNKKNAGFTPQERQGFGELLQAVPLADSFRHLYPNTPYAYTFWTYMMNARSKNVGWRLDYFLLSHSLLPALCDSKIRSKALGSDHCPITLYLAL
Chain of ATP-dependent DNA helicase Q1 (Homo sapiens) (P46063 whole entry, looked up): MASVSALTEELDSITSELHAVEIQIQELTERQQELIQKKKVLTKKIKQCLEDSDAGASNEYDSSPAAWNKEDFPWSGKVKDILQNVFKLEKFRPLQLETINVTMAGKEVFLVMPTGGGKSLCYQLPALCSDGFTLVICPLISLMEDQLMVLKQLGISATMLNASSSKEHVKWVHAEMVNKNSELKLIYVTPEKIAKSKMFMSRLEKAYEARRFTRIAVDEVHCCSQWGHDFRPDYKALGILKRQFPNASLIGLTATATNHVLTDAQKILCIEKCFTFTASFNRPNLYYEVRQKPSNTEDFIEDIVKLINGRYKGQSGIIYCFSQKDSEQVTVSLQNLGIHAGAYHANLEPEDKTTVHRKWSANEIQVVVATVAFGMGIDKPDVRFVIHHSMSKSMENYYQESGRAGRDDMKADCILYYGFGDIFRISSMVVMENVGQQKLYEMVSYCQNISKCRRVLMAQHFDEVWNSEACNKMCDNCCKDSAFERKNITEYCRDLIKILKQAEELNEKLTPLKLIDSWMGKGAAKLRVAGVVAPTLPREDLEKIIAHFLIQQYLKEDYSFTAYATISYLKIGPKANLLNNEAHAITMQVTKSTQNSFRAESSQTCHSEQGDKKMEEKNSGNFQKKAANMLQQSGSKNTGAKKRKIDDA
Chain of RecQ-like DNA helicase BLM (Homo sapiens) (P54132 whole entry, looked up): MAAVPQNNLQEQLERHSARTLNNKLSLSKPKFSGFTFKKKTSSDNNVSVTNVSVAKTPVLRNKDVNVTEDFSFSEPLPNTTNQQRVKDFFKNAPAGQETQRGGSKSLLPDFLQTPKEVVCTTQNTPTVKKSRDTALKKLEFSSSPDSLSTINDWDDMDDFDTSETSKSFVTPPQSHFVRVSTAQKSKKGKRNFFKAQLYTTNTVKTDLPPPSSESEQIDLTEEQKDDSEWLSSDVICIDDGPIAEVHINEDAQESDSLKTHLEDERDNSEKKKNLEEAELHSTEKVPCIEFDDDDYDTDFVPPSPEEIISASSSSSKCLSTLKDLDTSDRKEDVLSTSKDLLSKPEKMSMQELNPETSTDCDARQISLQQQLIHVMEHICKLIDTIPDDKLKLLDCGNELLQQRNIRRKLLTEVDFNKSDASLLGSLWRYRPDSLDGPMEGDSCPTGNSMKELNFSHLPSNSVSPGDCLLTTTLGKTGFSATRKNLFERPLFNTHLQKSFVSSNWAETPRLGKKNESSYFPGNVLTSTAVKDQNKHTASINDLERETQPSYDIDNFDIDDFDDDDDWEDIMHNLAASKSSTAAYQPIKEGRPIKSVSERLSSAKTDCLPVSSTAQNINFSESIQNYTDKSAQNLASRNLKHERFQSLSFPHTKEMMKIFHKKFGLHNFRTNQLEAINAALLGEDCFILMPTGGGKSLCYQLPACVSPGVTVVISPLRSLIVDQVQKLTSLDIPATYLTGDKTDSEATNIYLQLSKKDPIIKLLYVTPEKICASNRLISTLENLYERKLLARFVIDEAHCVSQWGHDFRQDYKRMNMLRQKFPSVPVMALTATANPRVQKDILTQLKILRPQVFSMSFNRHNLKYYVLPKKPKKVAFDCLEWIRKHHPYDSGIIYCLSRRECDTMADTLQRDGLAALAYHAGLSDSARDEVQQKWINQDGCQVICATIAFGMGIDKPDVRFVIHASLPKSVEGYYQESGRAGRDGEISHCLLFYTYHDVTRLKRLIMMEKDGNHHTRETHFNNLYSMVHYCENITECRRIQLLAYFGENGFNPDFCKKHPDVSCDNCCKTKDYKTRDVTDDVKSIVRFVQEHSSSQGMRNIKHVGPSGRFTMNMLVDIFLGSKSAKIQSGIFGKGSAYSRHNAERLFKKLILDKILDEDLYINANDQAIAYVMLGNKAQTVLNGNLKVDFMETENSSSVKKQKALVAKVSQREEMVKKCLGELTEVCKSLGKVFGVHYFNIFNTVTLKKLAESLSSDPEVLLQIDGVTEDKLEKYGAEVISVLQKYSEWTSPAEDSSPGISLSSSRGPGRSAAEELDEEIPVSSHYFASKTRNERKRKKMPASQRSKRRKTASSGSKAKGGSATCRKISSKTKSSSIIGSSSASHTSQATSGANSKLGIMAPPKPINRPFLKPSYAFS

For the compound `NCCCC(N)(C(=O)O)C(F)F` (centres undefined), the result in assay [1], in [2], in assay [3], in [4], in assay [12] and in assay [13] was inactive. In addition, the outcome in assay [14] and in assay [15] was inactive. Moreover, the Potency entry in assay [5], in assay [6], in assay [7], in assay [8], in assay [9] and in [10] was “inactive” in each case. In [11], the Potency entry was “inactive”.

Take `NCCc1ccc(O)c(O)c1`: the result in assay [16], in assay [1], in assay [2], in assay [3], in assay [4] and in assay [12] was inactive. The outcome in assay [13], in [14] and in [15] was inactive. Further, the activity change, negative = inhibition in [17] (at 57.5 µM (top of the series)) is 6.86% (inactive) and 6.19% (inactive) and 1.49% (inactive). In addition, the max response in assay [17] (setting [21]) is 7.38% and 3.94% and -27.9%; in assay [17] (setting [22]), 20.7% and 9.74% and -24.3%. The Potency entry in assay [9] was “inactive”. In addition, in assay [10], the Potency is 10 µM (active).

Take `CCCCNc1cc(C(=O)O)cc(S(N)(=O)=O)c1Oc1ccccc1`: the result in [16], in assay [1], in assay [2], in assay [3], in assay [4] and in assay [18] was inactive. The result in assay [12], in assay [13], in assay [14] and in assay [15] was inactive. The activity change, negative = inhibition in assay [17] (at 25.7 µM (top of the series)) is 0.496% (inactive); in assay [17] (at 57.5 µM (top of the series)), 9.35% (inactive) and 0.368% (inactive). Besides, the max response in assay [17] (setting [21]) is 0.765% and 10.7% and -18.8%; in assay [17] (setting [22]), -1.29% and 24.4% and -13.7%. Moreover, the Potency result in [5], in assay [6], in [7], in assay [8], in [9] and in assay [10] was “inactive” in each case. For the same compound, the Potency result in assay [11] is “inactive”.

Take `CN1CCN(CCCN2c3ccccc3Sc3ccc(C(F)(F)F)cc32)CC1`: the compound was called inactive in [16], in [2], in assay [3], in assay [12] and in assay [13]. Besides, the activity change, negative = inhibition was -6.05% (inactive) in assay [17] (at 25.7 µM (top of the series)) and 7.35% (inactive) in [17] (at 57.5 µM (top of the series)). The max response in [17] (setting [21]) is -17.1% and 19.1%; in [17] (setting [22]), -20.9% and 29.4%. In addition, the Potency in [5] is 3.98 µM (active); in assay [6], 4.47 µM (active); in assay [7] it was 7.08 µM (active); in [8], 11.2 µM (active); in assay [9] it was 12.6 µM (active); in assay [10] it was 4.47 µM (active). Moreover, in assay [11], the Potency was 7.94 µM (active). In [19], the Potency result was “inactive”.

In the case of `CCCC(CCC)C(=O)O`, the result in assay [16], in assay [2], in assay [3], in [4], in [20] and in assay [12] was inactive. Moreover, the result in assay [13], in assay [14] and in [15] was inactive. For the same compound, the activity change, negative = inhibition in assay [17] (at 57.5 µM (top of the series)) was 7.45% (inactive). Also, the max response stood at 23.9% in assay [17] (setting [21]) and 36.2% in [17] (setting [22]).

With `C[C@]12CCC(=O)C=C1CC[C@@H]1[C@@H]2[C@@H](O)C[C@@]2(C)[C@H]1CC[C@]2(O)C(=O)CO`, the result in [16], in assay [14] and in assay [15] was inactive.

Turning to `O=C(Nc1nc2ccccc2n1CCN1CCOCC1)c1cccc([N+](=O)[O-])c1`, the compound was called inactive in [14] and in [15].

Turning to `Cc1cn[nH]c1`, the compound was called inactive in assay [16], in assay [3], in assay [4], in assay [12], in assay [13] and in [14]. In assay [15], the compound was called inactive. In addition, the Potency entry in assay [5], in assay [6], in [7], in [8], in assay [9] and in assay [10] was “inactive” each time. Further, the Potency entry in assay [11] and in assay [19] was “inactive” throughout.

These data come from PubChem BioAssay (NCATS).
